Results from PubChem BioAssay (NCI).
The panel holds about 83,000 compounds, 20% with a hit somewhere; the sample as a whole holds those more often.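 In brief: 96-well plates, 48 h treatment, single concentration, percent growth endpoint.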 A number with no mark means an inactive call. The source made the active and inactive calls. The calls were made as follows: active = growth percent below 10; inactive = the rest.

Experiments:
Experiment in all cases: NCI-60 one-dose screen, 48 h (100 = growth as untreated, 0 = no growth, -100 = all killed)
Details in all cases: 10 µM unless noted
HCT-15 colon = tested on: HCT-15 colon
HT29 colon = tested on: HT29 colon
SNB-75 CNS = tested on: SNB-75 CNS
SNB-19 CNS = tested on: SNB-19 CNS
U251 CNS = tested on: U251 CNS
PC-3 prostate = tested on: PC-3 prostate
UACC-62 melanoma = tested on: UACC-62 melanoma
LOX IMVI melanoma = tested on: LOX IMVI melanoma
SK-MEL-28 melanoma = tested on: SK-MEL-28 melanoma
SK-MEL-5 melanoma = tested on: SK-MEL-5 melanoma

| SMILES | growth (HCT-15 colon) | growth (HT29 colon) | growth (SNB-75 CNS) | growth (SNB-19 CNS) | growth (U251 CNS) | growth (PC-3 prostate) | growth (UACC-62 melanoma) | growth (LOX IMVI melanoma) | growth (SK-MEL-28 melanoma) | growth (SK-MEL-5 melanoma) [%] |
| --- | --- | --- | --- | --- | --- | --- | --- | --- | --- | --- |
| COc1ccc(/C=N\NC(=O)c2cnn(CC(O)c3ccccc3)c2N)cc1OCc1ccc(Cl)cc1 (centres undefined) | 70.5% | 90.6% | 60.8% | 68.2% | 60.6% | 63.6% | 81.1% | 54.6% | 71.4% | – |
| Cc1[nH]c(C(=O)Nc2ccc(C(N)=O)cc2N2CCOC(C)C2)c(Cl)c1Cl (centres undefined) | 93.7% | 118% | 62.3% | 92.7% | 98.6% | 96.7% | 91.1% | 94% | 108% | – |
| CN1CCN(CCNc2nc(-c3cccc(NS(=O)(=O)c4cccc5c(N(C)C)cccc45)c3)cs2)CC1 | 18.5% | 71.6% | 73.8% | 75.5% | 65.9% | 65.5% | 65.7% | 38.1% | 40.2% | – |
| COc1cccc2c1C=CC1(O2)Oc2cccc(OC)c2C=C1C (centres undefined) | 24.9% | 6.27% (active) | -8.19% (active) | 22.8% | 16.8% | 31.4% | 13.1% | 24.5% | 58.4% | – |
| CCCCCCNC(=O)Oc1ccc(/C(=C(/C)c2ccc(Cl)cc2)c2ccc(OCCN3CCCCCC3)cc2)cc1 | 9.59% (active) | 21.3% | 99.6% | 68.4% | 55.8% | 49.2% | 63.8% | 32.8% | 84% | – |
| Cc1nc(/N=C(N)/N=C(\N)c2cccc(Br)c2)sc1C | 25.1% | 17.8% | 62.9% | 42.9% | 47% | 59.8% | 28.1% | 43.5% | 72.8% | – |
| Cc1[nH]c(C(=O)Nc2ccccc2OCc2cccc(C(=O)NC3CCCNC3)c2)c(Cl)c1Cl (centres undefined) | -84.2% (active) | -58.9% (active) | 84.1% | -80.4% (active) | -57.6% (active) | -82.2% (active) | -84.4% (active) | -89.8% (active) | -84.9% (active) | – |
| Brc1cccc(-c2cc(-c3ccc4c(c3)OC=CO4)[nH]n2)c1 | 21.1% | 14% | 27.5% | 48.6% | 29% | 54.1% | 52.2% | 45.6% | 50% | – |
| O=C(CSc1nc2ccccc2c(=O)n1-c1ccc(S(=O)(=O)Nc2ccc(Cl)nn2)cc1)Nc1ccc(S(=O)(=O)Nc2ccc(Cl)nn2)cc1 | 100% | 106% | 96.1% | 101% | 102% | 100% | 94% | 90.4% | 106% | – |
| CCCNNC(=O)c1ccc(-c2ccc(NC(=O)CCCCCCC(=O)N[C@H](C(=O)N3C[C@H](O)C[C@H]3C(=O)N[C@@H](C)c3ccc(-c4scnc4C)cc3)C(C)(C)C)cc2)cc1 | 97.5% | 5.44% (active) | 55.1% | 28.6% | 17.1% | 37.2% | -5.46% (active) | -41.8% (active) | 23.9% | – |
| C#CCN(C)CCCOc1ccc(NCc2ccc(C(=O)NO)cc2)cc1Cl | 20% | 16.2% | 10.4% | 35.2% | 20% | 29.4% | -6.34% (active) | 10.6% | 24% | – |
| COc1ccc(-c2c3c(cn2Cc2cccc(OC)c2)-c2oncc2CCC3)cc1 | 95.1% | 109% | 103% | 93.4% | 93.2% | 85.4% | 79.3% | 95.2% | 110% | – |
| NC(=O)c1ncn2c(=O)n(CCF)nnc12 | 80.4% | 57.4% | 50.6% | 96.1% | 93.7% | 71.6% | 49.6% | 26.1% | 87% | – |
| NS(=O)(=O)c1nnc(/N=C/c2c(O)[nH]c3ccccc23)s1 | 102% | 105% | 81.2% | 105% | 99.9% | 89.3% | 97% | 100% | 114% | – |
| Cc1cc(=O)oc2cc(OCCCOc3ccc(/C=C/C(=O)Nc4ccc(Br)cc4)cc3)ccc12 | 82.3% | 90.8% | 115% | 86.9% | 97.8% | 81.8% | 94.5% | 67.9% | 86.6% | – |
| O=C(CSc1nc2ccccc2c(=O)n1-c1ccccc1)Nc1ccc(S(=O)(=O)Nc2nccs2)cc1 | 66.5% | 69.5% | 57.4% | 43.7% | 2.78% (active) | 91% | 71.4% | 36.5% | 76.3% | – |
| CCCCSC1=C(Cl)CN(c2ccccc2)C1=O | 101% | 114% | 105% | 101% | 99.6% | 103% | 95.7% | 36.4% | 101% | – |
| NC1=NC2(CCCC2)N(c2ccc(S(=O)(=O)Nc3nccs3)cc2)C(N)=N1 | 100% | 109% | 112% | 100% | 104% | 102% | 98.9% | 99% | 105% | – |
| COc1cccc(N2CCN(C3=C(Cl)C(=O)c4ncccc4C3=O)CC2)c1 | 42.3% | 108% | 85.1% | 90.8% | 90.5% | 78.7% | 84.3% | 28.6% | 105% | – |
| O=C(CCCCCCN1CC(=O)N2[C@@H](c3cccs3)c3[nH]c4ccccc4c3C[C@H]2C1=O)NO | 96.1% | 78.9% | 73% | 78.1% | 76.5% | 86.2% | 5.39% (active) | 68.4% | 70.2% | 74.8 |
| CCCCCCCCCCCC(=O)NC(C)(C)C(=O)N1CCCC1C(=O)NC(C)(C)C(=O)NC(C)(C)C(=O)N1CCCC1C(=O)NC(C)(C)C(=O)NC(C)(C)C(=O)N1CCCC1C(=O)NC(C)C(=O)NCCC(=O)NC(C)C(=O)NC(C)(C)C(=O)NC(C)(C)C(=O)NC(C)(C)C(=O)NCCC(=O)NC(C)(C)C(=O)NC(C)(C)C(=O)NC(C)(C)C(=O)NC(C)C(=O)NCCC(=O)O (centres undefined) | -96.5% (active) | -86.6% (active) | -89.7% (active) | -97.4% (active) | -94.7% (active) | -93% (active) | -90.9% (active) | -92.4% (active) | -93.8% (active) | – |
| COc1ccc(C2C(C#N)=C(/N=C/c3ccc(Cl)cc3)Oc3c2sc2c(C)cccc32)cc1 (centres undefined) | 18.8% | 1.39% (active) | 29.2% | 27.9% | 14.1% | 19.2% | 23% | 41.6% | 61.8% | – |
| Cc1ccc(S(=O)(=O)c2nc(-c3ccc(F)cc3)oc2S(C)(=O)=O)cc1 | 13.4% | 55.1% | 87.2% | 91.4% | 96.1% | 91.8% | 84.4% | -68.8% (active) | 79.8% | – |
| N#C/C(=C\c1ccc(-c2ccc(Cl)cc2)o1)C(=O)Nc1ncc(Cc2ccc(Br)cc2)s1 | 15.3% | 7.27% (active) | -18.1% (active) | 3.38% (active) | -81.9% (active) | 9.73% (active) | 1% (active) | -69.7% (active) | 11% | – |
| CNC(=O)c1cc(-c2ccc(NC(=S)Nc3cccc(C(F)(F)F)c3)cc2)nc2cccnc12 | 98.2% | 99.7% | 91.2% | 94.7% | 95.3% | 96.1% | 89.9% | 95.3% | 99.9% | – |
| O=C(CCCCCCN1CC(=O)N2[C@@H](C3CC3)c3[nH]c4ccccc4c3C[C@H]2C1=O)NO | 92.9% | 78.3% | 58.7% | 68.4% | 53.1% | 74.7% | 31.8% | 33.2% | 32.3% | 44.1 |
| O=c1oc2ccc(-c3ccc(F)cc3F)cc2c(=O)n1-c1ccc(Br)cc1F | 47.4% | 109% | 73.9% | 71.7% | 64% | 78.9% | 21.1% | 88.2% | 77.3% | – |
| CCCCc1nc2c(N)nc3ccccc3c2n1Cc1cccc(CN)c1 | 55.9% | 17.4% | – | 63.2% | 38.5% | 53.3% | 76.3% | 18.1% | 59.4% | 55 |
